This note sets out measurements from PubChem BioAssay (NCATS).

Structures are written as SMILES. Records with an inconclusive call do not appear. Entries that show only a call come without a potency. The source made the active and inactive calls. The call rests on the fitted dose curve; in most records, active means well fitted inhibition curve with a large enough effect; inconclusive means small, poorly fitted or top-dose-only effect; inactive means flat fitted curve, though single readings scatter.
Potency means the concentration at half of the fitted maximal effect.

One experiment deals with MKL-1. As to the kind of experiment: qHTS assay to identify novel small-molecules to repurpose for Merkel cell carcinoma treatment (AID 1296009). Further: nearly all actives have a fitted effect of over 60% in size. Particulars: MCC and control cell lines, CellTiter-Glo viability, 72 h; series mostly up to 46 µM. The method, boiled down: (§1)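 Viability readout: ATP luminescence (CellTiter-Glo) after 72 hr drug exposure at 37 degree celsius. Dose-response format was 8 points for NPC and 11 points for MIPE; data normalized to in-plate controls.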
A general note: In qHTS, concentration-response curves come from the screen itself.
On to `O=C(O)CNC(=O)c1ccccc1`, for which the Potency entry is “inactive”. The same measure, in the same setting: under `COC(=O)[C@@H]1CC2=CC(=O)CC[C@]2(C)[C@@]23O[C@@H]2C[C@@]2(C)[C@@H](CC[C@@]24CCC(=O)O4)[C@H]13` stands “inactive”; under `NC(CS)C(=O)O` (stereo not given), “inactive”. Still for that read-out and setting: the same measure for `CN(C)CCOc1ccccc1Cc1ccccc1`: “inactive”. Same read-out and setting: under `CCOC(=O)OC(C)OC1=C(C(=O)Nc2ccccn2)N(C)S(=O)(=O)c2ccccc21` (stereo not given) stands “inactive”; under `N[C@H](Cc1c[nH]c2ccccc12)C(=O)O`, “inactive”. Consider `C[C@H](O)C(=O)Nc1c(I)c(C(=O)NC(CO)CO)c(I)c(C(=O)NC(CO)CO)c1I`, for which the Potency entry was “inactive”. The same measure, in the same setting: under `CC(C)COC(=O)c1ccc(N)cc1` stands “inactive”; under `Cc1ccc(C(=O)C(C)CN2CCCCC2)cc1` (stereo not given), “inactive”; under `CC1(C)O[C@@H]2[C@@H](CO[C@@]3(COS(N)(=O)=O)OC(C)(C)O[C@@H]23)O1`, “inactive”. Take `CCN(CCCCOC(=O)c1ccc(OC)c(OC)c1)C(C)Cc1ccc(OC)cc1` (stereo not given): the Potency entry is “inactive”. Still for that read-out and setting: under `CN=C(NC#N)Nc1ccc(C2=NNC(=O)CC2C)cc1` (stereo not given) stands “inactive”. `Cc1nc2n(c(=O)c1CCN1CCC(c3noc4cc(F)ccc34)CC1)CCC[C@H]2O`: the Potency result was “inactive”.

The subject of the next experiment is MKL-2. Described as above. Particulars: MCC and control cell lines, CellTiter-Glo viability, 72 h; series mostly up to 46 µM. The method, boiled down: as §1
In the case of `COc1ccc(C2C(=O)c3ccccc3C2=O)cc1`, the Potency entry was “inactive”. As to `Cc1c(N(C)CS(=O)(=O)O)c(=O)n(-c2ccccc2)n1C`, the Potency result was “inactive”. Same read-out and setting: the same measure for `OC[C@H]1O[C@H](O[C@]2(CCl)O[C@H](CCl)[C@@H](O)[C@@H]2O)[C@H](O)[C@@H](O)[C@H]1Cl`: “inactive”. Regarding `C[C@H](CCC(=O)O)[C@H]1CC[C@H]2[C@@H]3C(=O)C[C@@H]4CC(=O)CC[C@]4(C)[C@H]3CC(=O)[C@]12C`, the Potency result was “inactive”. Same read-out and setting: under `Cc1cc(O)c(C(C)C)cc1Cl` stands “inactive”; under `O=C1c2ccccc2C(=O)C1c1ccccc1`, “inactive”. On the same count and under the same terms, the same measure for `Cc1ncc(CSSCc2cnc(C)c(O)c2CO)c(CO)c1O`: “inactive”. Still for that read-out and setting: the same measure for `NC[C@H]1O[C@H](O[C@H]2[C@H](O)[C@@H](O[C@H]3O[C@H](CO)[C@@H](O)[C@H](N)[C@H]3O)[C@H](N)C[C@@H]2N)[C@H](N)[C@@H](O)[C@@H]1O`: “inactive”; for `Cc1ccc(Nc2c(F)cccc2Cl)c(CC(=O)O)c1`: “inactive”; for `CC(=O)O[C@]1(C(C)=O)CC[C@H]2[C@@H]3C[C@H](C)C4=CC(=O)CC[C@]4(C)[C@H]3CC[C@@]21C`: “inactive”.

With `CC(=O)OCC(=O)[C@@]1(O)[C@H](C)C[C@H]2[C@@H]3CCC4=CC(=O)C=C[C@]4(C)[C@@]3(F)[C@@H](O)C[C@@]21C`, the Potency entry is “inactive”.

Turning to `CN1[C@@H]2CC[C@H]1CC(OC(=O)c1c[nH]c3ccccc13)C2` (stereo not given in full), the Potency result was “inactive”.

For the compound `Cc1c(C(C)C)c(=O)n(-c2ccccc2)n1C`, the Potency entry is “inactive”.

As to `CCCCC(=O)O[C@]1(C(=O)CO)CC[C@H]2[C@@H]3CCC4=CC(=O)CC[C@]4(C)[C@H]3[C@@H](O)C[C@@]21C`, the Potency entry is “inactive”. The same measure, in the same setting: the same measure for `O=c1[nH]c(=O)n([C@H]2CCCO2)cc1F`: “inactive”. The same measure, in the same setting: under `COC(=O)CCc1ccc(OCC(O)CNC(C)C)cc1` (stereo not given) stands “inactive”; under `Cc1cc2c(cc1CC(=O)c1sccc1S(=O)(=O)Nc1onc(C)c1Cl)OCO2`, “inactive”; under `CC(C)(C)NC(=O)[C@@H]1CN(Cc2cccnc2)CCN1C[C@@H](O)C[C@@H](Cc1ccccc1)C(=O)N[C@H]1c2ccccc2C[C@H]1O`, “inactive”. Same read-out and setting: the same measure for `CCCCS(=O)(=O)N[C@@H](Cc1ccc(OCCCCC2CCNCC2)cc1)C(=O)O`: “inactive”; for `Cc1onc(-c2c(Cl)cccc2Cl)c1C(=O)N[C@@H]1C(=O)N2[C@@H]1SC(C)(C)[C@@H]2C(=O)O`: “inactive”. With `CN1CCN(C(c2ccccc2)c2ccccc2)CC1`, the Potency result is “inactive”. Turning to `O=C(O)CNC(=O)c1ccccc1`, the Potency result is “inactive”.

As for `COC(=O)[C@@H]1CC2=CC(=O)CC[C@]2(C)[C@@]23O[C@@H]2C[C@@]2(C)[C@@H](CC[C@@]24CCC(=O)O4)[C@H]13`, the Potency entry was “inactive”. Regarding `NC(CS)C(=O)O` (stereo not given), the Potency result was “inactive”. Same read-out and setting: the same measure for `CN(C)CCOc1ccccc1Cc1ccccc1`: “inactive”; for `CCOC(=O)OC(C)OC1=C(C(=O)Nc2ccccn2)N(C)S(=O)(=O)c2ccccc21` (stereo not given): “inactive”. The same measure, in the same setting: the same measure for `N[C@H](Cc1c[nH]c2ccccc12)C(=O)O`: “inactive”; for `C[C@H](O)C(=O)Nc1c(I)c(C(=O)NC(CO)CO)c(I)c(C(=O)NC(CO)CO)c1I`: “inactive”; for `CC(C)COC(=O)c1ccc(N)cc1`: “inactive”.

In the case of `Cc1ccc(C(=O)C(C)CN2CCCCC2)cc1` (stereo not given), the Potency is 10.6 µM (active).

As to `CC1(C)O[C@@H]2[C@@H](CO[C@@]3(COS(N)(=O)=O)OC(C)(C)O[C@@H]23)O1`, the Potency result is “inactive”. On the same count and under the same terms, under `CCN(CCCCOC(=O)c1ccc(OC)c(OC)c1)C(C)Cc1ccc(OC)cc1` (stereo not given) stands “inactive”; under `CN=C(NC#N)Nc1ccc(C2=NNC(=O)CC2C)cc1` (stereo not given), “inactive”. Same read-out and setting: the same measure for `Cc1nc2n(c(=O)c1CCN1CCC(c3noc4cc(F)ccc34)CC1)CCC[C@H]2O`: “inactive”.

The next experiment concerns NIH3T3. The experiment is described as above. Particulars: MCC and control cell lines, CellTiter-Glo viability, 72 h; at 44.8 µM (top of the series) unless noted. The method, boiled down:
as §1
In the case of `COc1ccc(C2C(=O)c3ccccc3C2=O)cc1`, the result was inactive.

In the case of `Cc1c(N(C)CS(=O)(=O)O)c(=O)n(-c2ccccc2)n1C`, the result was inactive. Same read-out and setting: the same measure for `OC[C@H]1O[C@H](O[C@]2(CCl)O[C@H](CCl)[C@@H](O)[C@@H]2O)[C@H](O)[C@@H](O)[C@H]1Cl`: “inactive”; for `O=C1c2ccccc2C(=O)C1c1ccccc1`: “inactive”. Same read-out and setting: under `CC(=O)O[C@]1(C(C)=O)CC[C@H]2[C@@H]3C[C@H](C)C4=CC(=O)CC[C@]4(C)[C@H]3CC[C@@]21C` stands “inactive”; under `CC(=O)OCC(=O)[C@@]1(O)[C@H](C)C[C@H]2[C@@H]3CCC4=CC(=O)C=C[C@]4(C)[C@@]3(F)[C@@H](O)C[C@@]21C`, “inactive”. The same measure, in the same setting: under `CN1[C@@H]2CC[C@H]1CC(OC(=O)c1c[nH]c3ccccc13)C2` (stereo not given in full) stands “inactive”.

On to `CCCCS(=O)(=O)N[C@@H](Cc1ccc(OCCCCC2CCNCC2)cc1)C(=O)O`, for which the result was inactive. Regarding `CN1CCN(C(c2ccccc2)c2ccccc2)CC1`, the outcome was inactive.

For the compound `O=C(O)CNC(=O)c1ccccc1`, the outcome was inactive. The same measure, in the same setting: under `COC(=O)[C@@H]1CC2=CC(=O)CC[C@]2(C)[C@@]23O[C@@H]2C[C@@]2(C)[C@@H](CC[C@@]24CCC(=O)O4)[C@H]13` stands “inactive”; under `Cc1ccc(C(=O)C(C)CN2CCCCC2)cc1` (stereo not given), “inactive”; under `Cc1nc2n(c(=O)c1CCN1CCC(c3noc4cc(F)ccc34)CC1)CCC[C@H]2O`, “inactive [at 17.4 µM]”.
